# Assay results reported in PubChem BioAssay (NCI).
# About 83,000 compounds went through this panel and 20% of them were active in at least one assay; those are over-represented in the sample as a whole.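 A percent growth of 40 corresponds to 60% growth inhibition; 0 means no net growth; -100 means all cells died. Active threshold: below 10.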 A number with no mark means an inactive call. The source made the active and inactive calls.
# Assays:
# Test in all cases: NCI-60 one-dose screen, 48 h (100 = growth as untreated, 0 = no growth, -100 = all killed)
# Details in all cases: 10 µM unless noted
# SR leukemia = tested on: SR leukemia
# RPMI-8226 leukemia = tested on: RPMI-8226 leukemia
# OVCAR-8 ovarian = tested on: OVCAR-8 ovarian
# OVCAR-5 ovarian = tested on: OVCAR-5 ovarian
# OVCAR-4 ovarian = tested on: OVCAR-4 ovarian
# SK-OV-3 ovarian = tested on: SK-OV-3 ovarian
# IGROV1 ovarian = tested on: IGROV1 ovarian
# OVCAR-3 ovarian = tested on: OVCAR-3 ovarian
# HS 578T breast = tested on: HS 578T breast
# NCI/ADR-RES ovarian = tested on: NCI/ADR-RES ovarian
# T-47D breast = tested on: T-47D breast
# BT-549 breast = tested on: BT-549 breast
# MDA-MB-435 melanoma = tested on: MDA-MB-435 melanoma
# SW-620 colon = tested on: SW-620 colon
# MCF7 breast = tested on: MCF7 breast
# HCT-116 colon = tested on: HCT-116 colon
# HCC-2998 colon = tested on: HCC-2998 colon
# KM12 colon = tested on: KM12 colon
Compound,growth (SR leukemia),growth (RPMI-8226 leukemia),growth (OVCAR-8 ovarian),growth (OVCAR-5 ovarian),growth (OVCAR-4 ovarian),growth (SK-OV-3 ovarian),growth (IGROV1 ovarian),growth (OVCAR-3 ovarian),growth (HS 578T breast),growth (NCI/ADR-RES ovarian),growth (T-47D breast),growth (BT-549 breast),growth (MDA-MB-435 melanoma),growth (SW-620 colon),growth (MCF7 breast),growth (HCT-116 colon),growth (HCC-2998 colon),growth (KM12 colon)
CN1CCN(C(=S)SCCCCOc2cc(=O)oc3ccccc23)CC1,67.4%,64.8%,78.4%,101%,72.4%,99.5%,102%,95.8%,96.2%,76.2%,55.6%,81.3%,96.7%,100%,78.6%,86.8%,98.1%,85.4%
O=C(Nc1ncccc1OCc1ccccc1)NC1CCCCCC1,61.5%,68.1%,104%,95%,84.6%,110%,89.1%,89.1%,105%,89.7%,71%,78.2%,89%,94.9%,79.9%,58.2%,105%,88.8%
O=C(Nc1ccc(Cl)cc1)Oc1c(Cl)c(Cl)c(Cl)c(Cl)c1Cl,93.6%,90.5%,99.9%,94.6%,88.6%,90%,85.9%,98.8%,87.8%,94%,84.3%,92.6%,96.5%,101%,86%,89.1%,107%,96.6%
COc1ccc(C2=CC(c3cc(OC)c(OC)c(OC)c3)n3ncnc3N2)cc1 (stereo unspecified),10.3%,24.4%,5.91% (active),35%,41.4%,-7.15% (active),22.2%,-41.4% (active),27%,12.8%,62.9%,4.42% (active),-21.9% (active),21.5%,15%,0.658% (active),26.5%,6% (active)
C=C1CC[C@@H]2C(C)(C)[C@@H](O)CC[C@@]2(C)[C@@H]1COc1ccc2ccc(=O)oc2c1,73.2%,50.7%,83.4%,117%,67.5%,112%,95.3%,78.3%,101%,61.7%,-12.4% (active),72.7%,81.5%,99.4%,50.2%,76.6%,92.3%,70%
CN(Cc1cnc2nc(N)nc(N)c2n1)c1ccc(C(=O)NC(CCC(=O)O)C(=O)O)cc1Br (stereo unspecified),34.1%,54.3%,45.5%,27.7%,75%,45.3%,40.9%,53.8%,96.7%,38.4%,44.3%,61.9%,39.5%,28.6%,19%,19.8%,57.1%,28.4%
O=C(N/N=C\c1ccccc1S(=O)(=O)O)N/N=C/c1ccccc1S(=O)(=O)O,90.3%,94.6%,100%,97.1%,109%,108%,109%,108%,93.9%,103%,102%,118%,105%,91.9%,93.4%,106%,104%,94.1%
O=C(CCCCCNC(=O)c1cc(=O)c(O)co1)Nc1ccccc1,101%,95.7%,104%,102%,110%,118%,106%,109%,108%,102%,104%,95.9%,100%,101%,88.6%,97.6%,101%,100%
O=C(N/N=C/c1cc(Cl)ccc1O)c1ccccc1Nc1ccnc(C(F)(F)F)c1,105%,47.2%,63.5%,57.4%,28.7%,25%,92.5%,38%,75%,22.6%,8.91% (active),18.7%,35.2%,36.3%,20.6%,32.2%,81.3%,34.5%
CCOC(=O)C#Cc1c(C(=O)OCC)nnn1Cc1ccc(C(F)(F)F)cc1,-1.42% (active),7.43% (active),69%,91.2%,67.1%,99.7%,81.8%,13.6%,113%,97.1%,31.8%,63.1%,63.8%,-23.9% (active),1.53% (active),31.1%,102%,89.4%
Cc1cccc2c1C[C@@]1(C2=O)C(c2ccc(C(C)(C)C)cc2)=NOS1=O (stereo partly specified),71%,69.4%,89.2%,112%,86.3%,98.4%,64.5%,92.1%,87.2%,86%,70.2%,104%,109%,100%,66.2%,91.6%,109%,91.9%
COc1ccc(/C=C/C(c2cc(OC)c(OC)c(OC)c2)n2cncn2)cc1 (stereo unspecified),18.9%,50.8%,52.2%,90.2%,96.8%,35.5%,64.6%,9.06% (active),51.2%,36.3%,30.8%,45.5%,-9.62% (active),26.6%,22.5%,22%,84.2%,30.7%
S=c1[nH]c(=S)c2c(-c3ccccc3)c(-c3ccccc3)oc2[nH]1,94.2%,107%,110%,95.2%,95.2%,103%,99.6%,105%,104%,103%,91.4%,119%,97.3%,101%,94.3%,97.9%,101%,102%
Cc1ccc(N2C(=O)CCC2=O)cc1,104%,103%,108%,96.3%,103%,99.7%,113%,102%,99.4%,98.5%,105%,80.6%,102%,96.1%,94.6%,92.9%,108%,103%
COc1cc(-c2nc3sccn3c2-c2ccnc(NCCNS(=O)(=O)c3ccc(Cl)cc3)n2)ccc1F,34.5%,-18.9% (active),12.3%,112%,21.3%,54.4%,41.8%,43.1%,49.5%,13.7%,1.61% (active),30.9%,9.48% (active),50.6%,17.7%,20.9%,66.5%,17%
CCCn1cnc2c(c1=N)C(c1ccc(F)cc1)c1sc3c(F)cccc3c1O2 (stereo unspecified),28.8%,39.7%,59.1%,81.4%,76.7%,71%,46.2%,10.5%,28.7%,31.1%,53.9%,63.9%,-35.6% (active),25.1%,15.1%,36.3%,76.9%,36.1%
CC1(C)CC2=C3C=C[C@@H]4[C@@]5(C)CCC(=O)C(C)(C)[C@@H]5CC[C@@]4(C)[C@]3(C)CC[C@@]2(C(=O)O)C[C@H]1O,24.4%,-7.05% (active),32.6%,74.4%,24.4%,1% (active),16.5%,11.6%,58.1%,33.3%,20.3%,34.3%,27.1%,32.9%,14.7%,0.846% (active),35.4%,27%
